± gives the standard deviation of the averaged measurements.
Tested on: AmpC beta-lactamase (E. coli)
Assay: AmpC inhibition relative to DMSO; higher = more inhibition
Description: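 Aggregation counter-screen: inhibition of E. coli AmpC beta-lactamase (5 nM, nitrocefin substrate, 50 mM sodium phosphate pH 7.0, RT, 5 min) by KAT inhibitors at 4, 11, 33 and 100 uM, with or without 0.01% Triton X-100. Percent inhibition is relative to DMSO controls. Four technical replicates.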

[1] = 4 µM, detergent: 0.01% Triton X-100
[2] = 11 µM, detergent: 0.01% Triton X-100
[3] = 33 µM, detergent: 0.01% Triton X-100
[4] = 100 µM, detergent: 0.01% Triton X-100
[5] = 100 µM, detergent: no detergent

SMILES | AmpC inhibition [1] [%] | AmpC inhibition (4 µM, detergent: no detergent) [%] | AmpC inhibition [2] [%] | AmpC inhibition (11 µM, detergent: no detergent) [%] | AmpC inhibition [3] [%] | AmpC inhibition (33 µM, detergent: no detergent) [%] | AmpC inhibition [4] [%] | AmpC inhibition [5] [%]
CNC(=O)Nc1ccc2c(c1)CC[C@@]21OC(=O)N(CC(=O)N(Cc2ccc(F)cc2)[C@@H](C)C(F)(F)F)C1=O | 5.14 ± 2.9 | -1.32 ± 9.8 | 5.67 ± 2.5 | 5.86 ± 3.8 | -0.581 ± 4.1 | -6.17 ± 3.8 | -3 ± 2.8 | -3.55 ± 4.8
COc1cc(/C=C/c2cc(/C=C/c3ccc(O)c(OC)c3)n(-c3ccc(C(=O)[O-])cc3)n2)ccc1O.[Na+] | 1.31 ± 3 | -4.8 ± 14 | 2.98 ± 1.9 | -29.6 ± 5.8 | 4.87 ± 2.2 | -38.3 ± 23 | 2.96 ± 6 | -2.93 ± 15
Cc1cc(-c2ccccc2)cc(C(=O)NNS(=O)(=O)c2ccccc2)c1F | 10.3 ± 2.6 | 7.83 ± 8 | 6.24 ± 2.3 | 9.5 ± 7 | 1.15 ± 3 | 15 ± 4.6 | 8.19 ± 9.7 | 53.4 ± 7.8
O=C1C(Cl)=C(NCCN2CCOCC2)C(=O)c2ncccc21 | 8.96 ± 3 | 0.538 ± 7 | 5.66 ± 0.9 | 0.224 ± 2.9 | 5.99 ± 7.4 | -1.42 ± 2.1 | 6.05 ± 2 | -4.13 ± 5.6
COC1=CC=C(S(=O)(O/N=C2C=C(C(C(C)=C\2)=O)C)=O)C=C1 | 2.45 ± 1.2 | -3.63 ± 5.6 | 6.48 ± 2.3 | 3.85 ± 1.5 | 6.35 ± 3.8 | 0.996 ± 9.5 | 8.37 ± 3.3 | -1.7 ± 3.7

Reference: the supplement of paper PMC10011410
